Results taken from ChEMBL document CHEMBL4513216, “Probing the Open Global Health Chemical Diversity Library for Multistage-Active Starting Points for Next-Generation Antimalarials” (ACS Infect Dis, 2020).
Among all 65,000 compounds or so, about 2,100 (3.2%) showed an effect of 50% or more. The median lay at about -52%. This is one part of a sample in which strong results are shown more often than they occur.

test system: Plasmodium falciparum; test: Screen against P. falciparum Asexual Blood Stage (ABS), at 5uM; format: functional, Dd2; conditions: tested at 5 uM

Going from `CN(C)[C@@H]1C[C@@H](CO)N(C(=O)Nc2cccc(F)c2F)C1` to `CN(C)C(=O)CC1CC2(CCNCC2)c2cc(F)ccc21` (centres undefined), the INHIBITION rises from -46.8% to -22.3%.

Going from `O=C1NCC2(CCCN(Cc3ccccc3OCCO)C2)O1` (centres undefined) to `OCCOc1ccccc1CN1CCCC(O)(CO)C1` (centres undefined), the INHIBITION rises from -55.2% to -48.1%.

Going from `OCC1(O)CCCN(Cc2ccccc2OCCc2ccccc2)CC1` (centres undefined) to `Cn1nccc1-c1ncc2c(c1C(=O)O)CCN(Cc1ccccc1)C2`, the INHIBITION falls from 65.1% to -41.8%.

Going from `CO[C@H]1CN(C(=O)OC(C)(C)C)CC1NCc1ccoc1` (some centres undefined) to `CC(C)(C)c1nccc(N2CCC(OCCN3CCCCC3)C2)n1` (centres undefined), the INHIBITION rises from -73.1% to 62.5%.

Compared with `COc1ccnc(N2CCC(OCCN3CCCCC3)C2)n1` (centres undefined), `Cc1ccnc(N2CCC(OCCN3CCCCC3)C2)n1` (centres undefined) is lower in INHIBITION: 51.2% for the first, -83.8% for the second.

Compared with `Cc1cnc(N2CCC(OCCN3CCCCC3)C2)nc1C` (centres undefined), `Cc1cc(C)nc(N2CCC(OCCN3CCCCC3)C2)n1` (centres undefined) is lower in INHIBITION: 23.5% for the first, 13.3% for the second.

Going from `c1cnc(N2CCC(OCCN3CCCCC3)C2)nc1` (centres undefined) to `Cn1cnc2c(N3CCCC3)nc(C3CCN(CC4CC4)CC3)cc21`, the INHIBITION rises from -58% to 68.8%.

Going from `Cc1cccc(-c2c[nH]c(C3CCCN3)n2)c1` (centres undefined) to `Cc1oc(-c2ccccc2)nc1CN1CCC(c2ccnn2C)CC1`, the INHIBITION falls from -5.91% to -18.9%.

First: CC(C)c1nccc(CN2CCCC(O)(CN3CCCC3)C2)n1 (centres undefined)
Second: Cn1cnc2c(N3CCCC3)nc(C3CCNCC3)cc21
The INHIBITION of the first is lower: -69.7% for the first, -31.4% for the second.

Going from `CN(C)C(=O)CN1C[C@H]2CC[C@@H](C1)N(C(=O)CCn1cncn1)C2` to `O=C(C1CCS(=O)(=O)CC1)N1C[C@@H]2CC[C@H]1CN(Cc1ccccc1)C2`, the INHIBITION rises from -87.6% to -51.3%.

Compared with `O=C(NC1CC1)N1CCc2ccc(=O)n(CCN3CCCC3)c2CC1`, `Cc1nc(C(=O)N2CCOCC2)cc(N2CCC(C(N)=O)CC2)n1` is higher in INHIBITION: -113% for the first, -45.2% for the second.

Compared with `Cc1cnn(CCNCc2csc(-c3ccco3)n2)c1`, `Cc1cnn(CCNCc2csc(-c3ccc(C)o3)n2)c1` is lower in INHIBITION: 54.9% for the first, -32.6% for the second.

Compared with `Cc1cnn(CCNCc2csc(-c3ccc(F)cc3)n2)c1`, `Cc1cnn(CCNCc2csc(-c3ccccc3)n2)c1` is higher in INHIBITION: -58% for the first, 66.6% for the second.

First: Cc1cnn(CCNCc2csc(-c3cccs3)n2)c1
Second: Cc1cnn(CC(C)NCc2csc(-c3ccco3)n2)c1 (centres undefined)
The INHIBITION of the first is higher: -51.7% for the first, -84% for the second.

Going from `C=C1C(C)(C)[C@@H]2CC[C@]1(C(=O)N1CCC(n3cc(CO)nn3)CC1)C2` to `Cn1cc(-c2nc(C3CCN(CC4CC4)CC3)cc3c2ncn3C)cn1`, the INHIBITION falls from -90.8% to -98.2%.

Going from `Cc1nc(CN(C)C2CCN(CCC(=O)N3CCOCC3)C2)no1` (centres undefined) to `CC(C)C(=O)N1CCC2(CC1)COCCN2Cc1ccc(F)cc1`, the INHIBITION rises from -30.8% to -29.9%.

Going from `Cc1nc(C)n(CC2CCCCN2Cc2nc(-c3ccco3)no2)n1` (centres undefined) to `Cc1nc(C)n(CC2CCCN2Cc2nc(-c3ccco3)no2)n1` (centres undefined), the INHIBITION falls from 61.7% to -131%.

Going from `Cc1nc(C)n(CC2CCCN2Cc2nc(-c3cccs3)no2)n1` (centres undefined) to `Cc1nc(C)n(CC2CCCN2Cc2cc(-c3cccs3)on2)n1` (centres undefined), the INHIBITION rises from 23.3% to 65.2%.

Compared with `Cc1nc(C)n(CC2CCCCN2Cc2nc(-c3ccoc3)no2)n1` (centres undefined), `Cc1nc(C)n(CC2CCCN2Cc2coc(-c3cccs3)n2)n1` (centres undefined) is lower in INHIBITION: -49.9% for the first, -63.6% for the second.

Compared with `COCC(=O)N1CCN(Cc2cccnc2)c2ncccc2C1`, `CN1CCN(S(=O)(=O)c2cccnc2)c2cnccc21` is lower in INHIBITION: -53.1% for the first, -111% for the second.

Compared with `CN(C)C(=O)c1cnn2c1OCCC2`, `CCn1cc(S(=O)(=O)N2CCC(C)Sc3ccccc32)cn1` (centres undefined) is higher in INHIBITION: -117% for the first, -0.433% for the second.

Compared with `CC1CCN(S(=O)(=O)c2cccnc2)c2ccccc2S1` (centres undefined), `CS(=O)(=O)N1CCCC1CS(=O)(=O)c1ccccc1` (centres undefined) is lower in INHIBITION: 55% for the first, -100% for the second.

Going from `CN(C)CC(Nc1nc(N)nc2c1CCNCC2)c1ccccc1` (centres undefined) to `Cn1nc(N2CCCC(C(=O)Nc3nc4ccccc4[nH]3)C2)ccc1=O` (centres undefined), the INHIBITION falls from -104% to -105%.

First: CCOC(=O)[C@H]1[C@@H](O)C(=O)N(C)C12CCN(C(=O)CC1CCCC1)CC2
Second: CCOc1ccc(CN(CCC#N)CCN2CCOCC2)cc1OC
The INHIBITION of the first is higher: -1.62% for the first, -99% for the second.

First: c1cnnc(N2CCCC(NCc3nc(-c4ccco4)no3)C2)c1 (centres undefined)
Second: O=C1CNc2ncnc(N3CCN(c4ccccc4F)CC3)c2N1
The INHIBITION of the first is lower: -78.3% for the first, -21.3% for the second.

Compared with `O=C(COc1ccccc1)N1C[C@@H]2COC[C@]2(COc2cccnc2)C1`, `COc1ccc(CN(CCC#N)CCN2CCOCC2)cc1OC` is higher in INHIBITION: -110% for the first, -43.2% for the second.

Compared with `Cc1cc(C)n(CC(C)NC(=O)NCc2c(C)cc(C)[nH]c2=O)n1` (centres undefined), `N#CCCN(CCN1CCOCC1)Cc1ccc(F)c(Br)c1` is higher in INHIBITION: -51.8% for the first, 52.6% for the second.
